Source: PubChem
Only a selection was taken, and hits are over-represented in it overall.
IL-1B inflam inh – qHTS for Inhibitors of Inflammasome Signaling: IL-1-beta AlphaLISA Primary Screen | activity change, % at 57.5 µM | 360,000 compounds, 4.7% hits | AID 743279, 2014 | THP-1 LPS/ATP IL-1B secretion, AlphaLISA, 16 h; active compounds read low; in the data active means activity change below about -50%; inconclusive means mostly about -30% to -49%
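Secreted IL-1B measured by AlphaLISA bead assay after 16 h compound exposure of THP-1 cells; compounds (final up to 57.5 uM) added 1 h before LPS (250 ng/mL) and ATP (1.25 mM) stimulation; lower signal means less secretion.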
HT1080-NT tox – qHTS for induction of synthetic lethality in tumor cells producing 2HG: qHTS for the HT-1080-NT fibrosarcoma cell line. HT-1080-NT fibrosarcoma viability, CellTiter-Glo ATP luminescence, 48 h. Potency, µM (top dose mostly 46.1 µM), without a hit: at the highest dose activity, negative = less viability, usual class: cytotoxic. 360,000 compounds, 1.6% hits. AID 686970, 2013;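 further: NT is the 2HG producing partner of a matched IDH1 knockdown line; potency means the concentration at half of the fitted maximal effect; 0% = DMSO-treated cells and -100% = media-only wells without cells; nearly all actives have a fitted effect of over 55% in size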
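Read-out is CellTiter-Glo luminescence after 10 minutes at room temperature, following 48 hours' compound treatment of HT-1080-NT cells (750 cells/well, RPMI, 5% FBS, 37 degrees C).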
TDP1 cell noCPT – qHTS for Inhibitors of human tyrosyl-DNA phosphodiesterase 1 (TDP1): qHTS in cells in absence of CPT. DT40 Tdp1-/- hTDP1 cells, no CPT, ATP luminescence, 48 h. Potency, µM (top dose mostly 46.2 µM), inactives show at the highest dose activity change, negative = growth inhibition, actives largely listed as inhibitors. 420,000 compounds, 15% hits; further: potency means the concentration at half of the fitted maximal effect; nearly all actives have a fitted effect of over 55% in size
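No-CPT arm: Tdp1-/-;hTDP1 DT40 cells (400/well) plus compounds, incubated ≥48 hr at 37 °C. Readout CellTiter-Glo luminescence.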
ALOX12 inh – Primary qHTS assay for inhibitors of human arachidonate 12S-lipoxygenase (ALOX12): Round 2. purified 12hLO, xylenol orange hydroperoxide absorbance. Potency, µM (highest dose often 108 µM), inactives show at the highest dose activity change, negative = inhibition, usual class: inhibitors. 580,000 compounds, 1.1% hits. AID 1671190, 2021; further: potency means the concentration at half of the fitted maximal effect
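Purified human 12hLO at 150 nM in 25 mM Hepes, 0.01% Triton X-100, pH 7.0, preincubated 15 min at room temperature with compound. Reaction started with 40 uM arachidonic acid, 30 min at room temperature. Hydroperoxide measured by Fe-xylenol orange, 573/405 nm absorbance ratio.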
HT1080 IDH1KD tx – qHTS for induction of synthetic lethality in tumor cells producing 2HG: qHTS for the HT-1080-IDH1KD cell line; HT-1080 IDH1 knockdown viability, ATP luminescence, 48 h; Potency, µM (doses to about 46.1 µM), for the others: at the top dose activity, negative = toxicity, hits mostly cytotoxic; 360,000 compounds, 2% hits; AID 686971, 2013;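 further: potency means the concentration at half of the fitted maximal effect; 0% = DMSO wells and -100% = cell-free medium wells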
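IDH1KD HT-1080 cells, 750/well, RPMI + 5% FBS; compound pinned after 2 h settling; 48 h, 37 °C; CellTiter-Glo luminescence; % activity normalised to DMSO and no-cell wells; curves fitted, classed by r2 and efficacy.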
TDP1 cell CPT – qHTS for Inhibitors of human tyrosyl-DNA phosphodiesterase 1 (TDP1): qHTS in cells in presence of CPT; chicken DT40 Tdp1-/-;hTDP1 cells + 20 nM CPT, ATP luminescence, 48 h; Potency, µM (series often up to 46.2 µM), for inactives: at the highest dose activity change, negative = growth inhibition, most hits filed as inhibitors; 420,000 compounds, 12% hits; AID 686979, 2013; further: potency means the concentration at half of the fitted maximal effect; nearly all actives have a fitted effect of over 55% in size
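Cell growth measured by CellTiter-Glo luminescence after a minimum 48 h, 37 C compound exposure with 20 nM CPT in Tdp1-knockout DT40 cells stably expressing hTDP1, seeded 400/well; qHTS titration format.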
The depositor's hits bear a star; u = inconclusive; x = no result shown; ! = not confirmed by another sample; [ ] = remark or other dose. Unless noted, the call rests on the fitted dose curve; in most records, active means well fitted curve in the direction sought with a large enough effect; inconclusive means small, poorly fitted or top-dose-only effect, or another doubt; inactive means no such curve, though single readings can be large; an effect the other way counts as inactive or inconclusive. Unless noted, on the % scale 0 is the no-effect control and ±100 the full control effect.

SMILES	IL-1B inflam inh	HT1080-NT tox	TDP1 cell noCPT	ALOX12 inh	HT1080 IDH1KD tx	TDP1 cell CPT
CCOC(=O)N1CCC(NC(=O)c2cnn(-c3ccc(F)cc3F)c2C2CCN(C(=O)OC(C)(C)C)CC2)CC1	x	x	-20%	9%	x	5%
O=S(=O)(Cc1ccccc1)N[C@H]1CO[C@H]2[C@@H]1OC[C@@H]2n1cc(-c2ccccn2)nn1	x	x	x	7%[176 µM]	x	x
COc1ccc(C(=O)Nc2ccc3oc(=O)ccc3c2)cc1	x	x	x	-12%	x	x
Cc1ccc(-c2nc(-c3cc4cccc(OCc5cccc(F)c5)c4oc3=O)no2)cc1	x	x	13µM*	-23%	x	15µM*
COc1ccc(C(CNC(=O)Cc2ccccc2Cl)N2CCCCC2)cc1 (stereo unspecified)	-52*	-5%	-4%	-16%	-15%	-16%
Cc1ccc(/C=C/C(=O)NCCc2ccccc2)o1	-27	-3%	29µM*	u	-2%	5.8µM*
Cc1ccccc1C(=O)NC1(C(F)(F)F)N=C(c2ccccc2)N(Cc2ccccc2)C1=O (stereo unspecified)	x	x	23µM*	-25%	x	23µM*
COc1cc(NC(=O)Cn2c(-c3ccc(F)cc3)nc(C)cc2=O)cc(OC)c1	x	x	x	17%	x	x
CCc1ccc(NC(=O)C[n+]2cc(-c3ccc(C)cc3)n3c2CCC3)cc1	u	u	3.7µM*	u	-26%	2.3µM*
Cc1ccccc1CN1CCN2C(=O)N(C3CCCCC3)C[C@H]2C1	x	x	x	9%[176 µM]	x	x
COc1ccc(/C=C2\SC(=S)N(NS(=O)(=O)c3ccc(C)cc3)C2=O)c(OC)c1	1	4%	-25%	u	-8%	6%
O=C(NCCc1ccc2c(c1)OCCO2)c1cc(S(=O)(=O)N2CCCC2)ccc1Cl	11	10%	u	-3%	-1%	18µM*
CCOC(=O)/C=c1/s/c(=C\c2c(OC)ccc3ccccc23)c(=O)n1CC(=O)NCC1CCCO1 (stereo unspecified)	6	16µM*	26µM*	u	u	23µM*
CCCCC(CC)C(=O)Nc1ccc(F)c(F)c1 (stereo unspecified)	x	x	x	7%	x	x
CC1CCN(C(=S)NC(=O)c2ccc(C(C)(C)C)cc2)CC1	0	-1%	u	32µM*	1%	23µM*
COc1ccc(CN2CCCC23Cc2ccccc2N([S+](C)(=O)[O-])C3)cc1 (stereo unspecified)	x	x	x	3%[6.33 µM]	x	x
COCCCn1c(SCc2nnc(-c3ccc(OC)c(OC)c3)o2)nc2ccccc2c1=O	u	u	23µM*	-1%	u	u
CC1CCCN(S(=O)(=O)c2ccc(NC(=O)CNC3CCCC3)cc2)C1 (stereo unspecified)	u	-20%	u	-22%	-5%	u
O=Cc1[nH]c2ccccc2c1Cl	x	x	x	-8%	x	x
Cc1ccc(C)c(Cn2c(O)c(N=NC(=S)Nc3ccccc3F)c3ccccc32)c1	-8	1%	2.9µM*	4%	8%	5.2µM*
CCC1=C(c2ccc(C)cc2)S(=O)(=O)N=C1N1CCC(C(=O)NCc2ccc(N(C)C)cc2)CC1	x	x	23µM*	u	x	18µM*
CC(NC(=O)CSCc1cccc(Br)c1)C1CC2CCC1C2 (stereo unspecified)	x	x	x	2%	x	x
CC(C)OC(=O)/C(=C/c1ccc2c(c1)c1ccccc1n2C)NC(=O)c1ccccc1	-1	-1%	10µM*	2%	0%	u
CC1CCCCN1C(=O)c1ccc2c(c1)N(Cc1cccc(Cl)c1)C(=O)c1ccccc1S2=O (stereo unspecified)	x	x	21µM*	u	x	u
O=C(CCn1ccn2nc3c(c2c1=O)CCCC3)N1CCN(c2ccc(Cl)cc2)CC1	x	x	x	7%	x	x
CN(C(=O)Cc1ccccn1)C1CCc2ccccc21 (stereo unspecified)	x	x	x	35%[176 µM]	x	x
COC(=O)C1=C(C)N(Cc2ccccc2)C(=NCc2ccco2)N[C@H]1c1cccc(F)c1	u	-1%	18µM*	-19%	2%	12µM*
